These results are taken from PubChem BioAssay (EPA / NIEHS).

A short description of assay [1]: TOX21_p53_BLA_p2_viability: Viability Assessment in the Tox21 HCT-116 p53 Agonism Beta-lactamase Assay, Phase 2 (AID 2283591).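 Also: actives lower the ATP signal meaning cytotoxicity.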 The essentials:
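HCT116 p53-bla cells, 4000/well, dosed after 5 h plating (217-fold dilution of DMSO stocks) and incubated 16 h at 37C. Viability taken as cellular ATP by CellTiter-Glo luminescence after 30 min RT; signal loss marks cytotoxicity.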

A short description of assay [2]: TOX21_p53_BLA_p3_viability: Viability Assessment in the Tox21 HCT-116 p53 Agonism Beta-lactamase Assay, Phase 3 (AID 2283593).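 Also: cells exposed to compound for 16 h before reading.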 In a few lines:
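HCT116 cells, 4000/well, dosed 5 h after plating by pin transfer (217-fold dilution from DMSO stock) and incubated 16 h at 37C, 5% CO2. Viability read as ATP luminescence with CellTiter-Glo after 30 min at room temperature.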

Assay [3] concerns the target Cellular tumor antigen p53 (Homo sapiens) (UniProt P04637). The assay is described as follows: TOX21_p53_BLA_p3_ratio: Tox21 HCT-116 p53 Agonism Beta-lactamase Assay, Ratio, Phase 3 (AID 2283596). In a few lines:
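Cells were seeded at 4000/well, rested 5 h at 37C, then dosed with DMSO compound solutions (217-fold dilution) for 16 h. CCF4-AM substrate was loaded for 2 h at room temperature, and the 460/530 nm emission ratio was fitted for gain of signal versus DMSO.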

Assay [4] can be described thus: TOX21_p53_BLA_p4_viability: Viability Assessment in the Tox21 HCT-116 p53 Agonism Beta-lactamase Assay, Phase 4 (AID 2283597).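 Also: hits lower the luminescence signal meaning cytotoxicity.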 The essentials: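 4000 HCT116 cells per well; 5 h attachment; compounds from DMSO, 217-fold dilution; 16 h at 37C. Then CCF4-AM, 2 h RT, followed by CellTiter-Glo, 30 min RT, luminescence. Decrease = cytotoxicity.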
Assay [5] addresses Cellular tumor antigen p53 (Homo sapiens) (UniProt P04637). The assay is described as follows: TOX21_p53_BLA_p5_ratio: Tox21 HCT-116 p53 Agonism Beta-lactamase Assay, Ratio, Phase 5 (AID 2283599). The essentials:
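HCT-116 p53-bla cells (4000/well) plated 5 h, dosed with compound (217-fold DMSO dilution) for 16 h at 37 C; CCF4-AM substrate 2 h at room temperature. Activity is the 460/530 nm emission ratio (405 nm excitation), fitted in gain-of-signal direction versus DMSO.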

Assay [6] is described as follows: TOX21_p53_BLA_p5_viability: Viability Assessment in the Tox21 HCT-116 p53 Agonism Beta-lactamase Assay, Phase 5 (AID 2283600). In a few lines: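 Decreased CellTiter-Glo luminescence denotes lost viability. Exposure: 16 h at 37C, 5% CO2, with compounds from DMSO stocks diluted 217-fold in wells of 4000 cells.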
Assay [7] deals with Cellular tumor antigen p53 (Homo sapiens) (UniProt P04637). The assay is described as follows: TOX21_p53_BLA_p4_ratio: Tox21 HCT-116 p53 Agonism Beta-lactamase Assay, Ratio, Phase 4 (AID 2283601). The essentials:
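HCT-116 p53 beta-lactamase reporter cells (4000/well) preincubated 5 h, then compound (217-fold dilution of DMSO stock) for 16 h at 37C. CCF4-AM substrate added 2 h at room temperature; 460/530 nm emission ratio fitted upward versus DMSO.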

The target in assay [8] is PGR (gene 5241) (UniProt P06401). The assay is described as follows: TOX21_PR_BLA_Followup_Antagonist_ratio: Tox21 HEK293 Progesterone Receptor (PR) Antagonism Beta-lactamase Follow-Up Assay, Ratio (AID 2283934).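 Also: PR-UAS-bla HEK293T cells stimulated with 1 nM R5020 agonist for 16 hr.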 In a few lines:
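Measured in PR-UAS-bla HEK293T cells co-treated with compound and 1 nM promegestone for 16 hr; beta-lactamase ratio read after 2 h FRET substrate loading, with parallel CellTiter-Glo cytotoxicity.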

Assay [9] is described as follows: TOX21_PR_BLA_Followup_Agonist_viability: Viability Assessment in the Tox21 HEK293 Progesterone Receptor (PR) Agonism Beta-lactamase Follow-Up Assay (AID 2283935).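 Also: signal loss means lower viability so actives are cytotoxic.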 The essentials:
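Viability is read as CellTiter-Glo luminescence, where loss of signal indicates cytotoxicity. The cells are PR-UAS-bla HEK293T given compounds for 16 hr at 37C and 5% CO2, in the same wells used for the bla readout.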

Assay [10] has as its target PGR (gene 5241) (UniProt P06401). The assay is described as follows: TOX21_PR_LUC_Followup_Antagonist: Tox21 HEK293 Progesterone Receptor (PR) Antagonism Luciferase Follow-Up Assay (AID 2283938).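 Also: curve fitted upward as signal gain over DMSO baseline despite antagonist label.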 In a few lines: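 HEK293-PR-A-luc cells, 3,000/well, preincubated 5 h at 37C before compound addition in DMSO; 16 h compound exposure at 37C. ONE-Glo luciferase luminescence read after 30 min at room temperature, fitted relative to DMSO baseline.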

A short description of assay [11]: TOX21_PR_LUC_Followup_Antagonist_viability: Viability Assessment in the Tox21 HEK293 Progesterone Receptor (PR) Antagonism Luciferase Follow-Up Assay (AID 2283940). In a few lines:
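Loss of CellTiter-Glo ATP signal indicates cytotoxicity in HEK293-PR-A-luc cells grown in 10% charcoal-stripped FBS medium, seeded 3,000 per well and incubated 16 h with compound at 37C.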

Assay [12] is described as follows: TOX21_PR_LUC_Followup_Agonist_viability: Viability Assessment in the Tox21 HEK293 Progesterone Receptor (PR) Agonism Luciferase Follow-Up Assay (AID 2283941).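 Also: loss of signal means cytotoxicity so actives lower viability.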 In a few lines: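 Seeding: HEK293-PR-A-luc, 3,000 cells/well, 5 h at 37C. Treatment: compound in DMSO, 16 h, 37C. Read: CellTiter-Glo ATP luminescence, signal loss taken as lower viability.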
A short description of assay [13]: CCTE_Harrill_HTTr_Viability_MCF7: CCTE's 6-hour Cell Viability Assessment for the High-Throughput Transcriptomics (HTTr) Platform, in MCF-7 cells cultured in DMEM + 10% fetal bovine serum, Harrill Lab (AID 2284010; active = hit-call score of the fitted dose curve at least 0.9, where 1 is the maximum; inactive = score below 0.9). In a few lines:
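Eight-point concentration series, six-hour exposure. Propidium iodide exclusion imaged to assess membrane integrity as a cytotoxicity readout; bidirectional fitting was done with DMSO as negative control and activity baseline.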

Assay [14] can be described thus: CCTE_Harrill_HTTr_Apoptosis_MCF7: CCTE's 6-hour Apoptosis Assessment for the High-Throughput Transcriptomics (HTTr) Platform, in MCF-7 cells cultured in DMEM + 10% fetal bovine serum, Harrill Lab (AID 2284011; active = hit-call score of the fitted dose curve at least 0.9, where 1 is the maximum; inactive = score below 0.9). In a few lines: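 MCF-7 cells in DMEM + 10% FBS exposed 6 h to chemicals over an eight-point dilution series. Caspase-3/7 activation imaged by high-content CellEvent Green staining; fitted bidirectionally versus DMSO.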

Structures are written as SMILES. Records with an inconclusive call do not appear. Calls of active or inactive are those of the source. The calls were made as follows, unless noted: active = hit-call score of the fitted dose curve at least 0.9, where 1 is the maximum; inconclusive = response in the unintended direction; inactive = score below 0.9.

Sequence of Cellular tumor antigen p53 (Homo sapiens) (P04637 whole entry, looked up): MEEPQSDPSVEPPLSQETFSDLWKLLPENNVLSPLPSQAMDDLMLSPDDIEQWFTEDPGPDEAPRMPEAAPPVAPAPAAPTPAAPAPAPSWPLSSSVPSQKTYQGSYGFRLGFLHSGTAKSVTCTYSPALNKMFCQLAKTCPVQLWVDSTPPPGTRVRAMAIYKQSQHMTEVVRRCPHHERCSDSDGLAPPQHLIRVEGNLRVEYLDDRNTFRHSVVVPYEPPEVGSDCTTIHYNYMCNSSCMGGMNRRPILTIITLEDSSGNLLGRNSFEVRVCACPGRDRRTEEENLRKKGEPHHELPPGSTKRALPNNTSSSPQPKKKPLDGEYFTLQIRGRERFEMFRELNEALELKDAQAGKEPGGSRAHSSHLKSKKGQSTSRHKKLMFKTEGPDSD
Sequence of PGR (gene 5241) (P06401 whole entry, looked up): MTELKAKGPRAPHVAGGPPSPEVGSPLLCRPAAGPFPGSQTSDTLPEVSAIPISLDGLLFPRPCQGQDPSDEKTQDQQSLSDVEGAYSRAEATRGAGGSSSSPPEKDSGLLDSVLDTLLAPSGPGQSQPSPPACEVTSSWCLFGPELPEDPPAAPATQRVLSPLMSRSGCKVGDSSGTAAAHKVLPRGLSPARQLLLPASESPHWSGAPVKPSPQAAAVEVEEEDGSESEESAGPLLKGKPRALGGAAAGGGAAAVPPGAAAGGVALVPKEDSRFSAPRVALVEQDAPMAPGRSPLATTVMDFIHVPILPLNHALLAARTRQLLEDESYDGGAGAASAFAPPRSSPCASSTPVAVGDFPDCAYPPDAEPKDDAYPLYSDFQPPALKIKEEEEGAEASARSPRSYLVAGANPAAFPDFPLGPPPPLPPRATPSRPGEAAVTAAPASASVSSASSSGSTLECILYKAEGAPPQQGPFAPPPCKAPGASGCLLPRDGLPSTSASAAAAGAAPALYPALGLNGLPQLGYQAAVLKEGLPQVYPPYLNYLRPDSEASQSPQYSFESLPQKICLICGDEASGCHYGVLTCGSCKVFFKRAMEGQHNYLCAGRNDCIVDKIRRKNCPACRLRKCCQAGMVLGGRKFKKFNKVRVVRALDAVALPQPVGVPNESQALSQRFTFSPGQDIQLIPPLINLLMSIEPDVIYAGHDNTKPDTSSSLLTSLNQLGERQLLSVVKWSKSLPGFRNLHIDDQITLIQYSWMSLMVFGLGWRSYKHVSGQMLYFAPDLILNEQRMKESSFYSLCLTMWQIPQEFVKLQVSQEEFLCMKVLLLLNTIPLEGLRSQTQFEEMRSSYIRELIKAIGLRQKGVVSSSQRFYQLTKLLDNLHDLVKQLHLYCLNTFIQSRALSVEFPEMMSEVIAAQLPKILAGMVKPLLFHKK

Regarding `C[C@H](CCC(=O)O)[C@H]1CC[C@H]2[C@@H]3[C@H](O)C[C@@H]4C[C@H](O)CC[C@]4(C)[C@H]3C[C@H](O)[C@]12C`, the molecule was classed as inactive in [1], in assay [2], in [3], in [4], in [5] and in assay [6]. In assay [7], the outcome was inactive.
Consider `CCCCCCCCS(=O)(=O)Cl`, for which the result in [1], in [2], in assay [3], in assay [4], in assay [6] and in [7] was inactive.
On to `CCCC(=O)CC`, for which the result in assay [1], in [2], in assay [3], in [4], in [6] and in assay [7] was inactive.
What is called AC50 is the midpoint of the concentration-response curve, whichever way the signal moves. In the case of `CCC(COC(=O)CCS)(COC(=O)CCS)COC(=O)CCS`, the molecule was classed as inactive in assay [1], in [2] and in assay [6]. Moreover, the AC50 in assay [3] was 72.1 µM (active).
`Nc1ccccc1S(=O)(=O)c1ccccc1`: the outcome in assay [1], in assay [2], in [3], in assay [5], in assay [6] and in assay [7] was inactive. For the same molecule, the result (with PGR (gene 5241) [8]; in assay [9]; with PGR (gene 5241) [10]; in assay [11]; in assay [12]) was inactive.
In the case of `[O]=[Mo](=[O])=[O]`, the result in assay [1], in assay [2], in assay [3] and in [6] was inactive.
On to `COC(OC)OC`, for which the call in [1], in assay [2], in assay [3] and in assay [7] was inactive.
As to `CC(C)=CCCC(C)=CC=NO`, the molecule was classed as inactive in assay [1], in assay [2] and in [4].
Turning to `CCOC(=O)[C@@H](N)CS`, the result in assay [1], in assay [2], in assay [3], in [6] and in [7] was inactive.
In the case of `O=S(O)CNc1ccc(S(=O)(=O)c2ccc(NCS(=O)O)cc2)cc1`, the call in [1], in assay [2], in [3] and in assay [6] was inactive.
With `COc1ccc([C@@H]2Sc3ccccc3N(CCN(C)C)C(=O)[C@@H]2OC(C)=O)cc1`, the molecule was classed as inactive in assay [1], in [6], in assay [13] and in [14]. The AC50 was 38.8 µM (active) in [2] and 43.6 µM (active) in assay [3].
On to `NS(=O)(=O)c1cc2c(cc1C(F)(F)F)NC(Cc1ccccc1)NS2(=O)=O` (configuration not stated), for which the call in assay [1], in [2], in assay [3], in assay [5], in [6] and in [7] was inactive.
On to `Nc1nc2c(c(=O)[nH]1)N(C=O)C(CNc1ccc(C(=O)N[C@@H](CCC(=O)O)C(=O)O)cc1)CN2` (some centres not stated), for which the molecule was classed as inactive in [1], in [2], in [3], in assay [5] and in assay [7].
Consider `NC[C@H]1O[C@H](O[C@H]2[C@H](O)[C@@H](O[C@H]3O[C@H](CO)[C@@H](O)[C@H](N)[C@H]3O)[C@H](N)C[C@@H]2N)[C@H](N)C[C@@H]1O`, for which the molecule was called inactive in assay [1], in assay [2], in assay [3], in [5] and in [7].
For `OCCOCC#CCOCCO`, the call in assay [1], in assay [2], in [3], in assay [6] and in assay [7] was inactive.
As for `OC1(c2ccc(Cl)c(C(F)(F)F)c2)CCN(CCCC(c2ccc(F)cc2)c2ccc(F)cc2)CC1`, the AC50 in assay [1] was 12.8 µM (active); in assay [2] it was 30.7 µM (active); in [3], 40.1 µM (active); in assay [5], 43.2 µM (active); in [6] it was 37.6 µM (active); in assay [7], 34.1 µM (active).
